ERG Ets-DNA blk: ERG Ets/DNA interaction inhibition; 370,000 tested, 0.028% active; fluorescence polarization, His-ERG Ets domain / labelled DNA; Potency, µM (titrated, usually from 76.9 µM), for inactives: top-dose FP activity, negative = inhibition, most hits filed as inhibitors; active = well fitted inhibition curve with a large enough effect in the polarisation, with a control signal flat; inconclusive = small, poorly fitted or top-dose-only effect, or effect the other way, or a change in a side signal; inactive = no such curve, though single readings can be large or run the other way; the % refers to the polarisation;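 note: polarization taken with two DNA probes labelled with fluorescein and Texas red; potency is the fitted concentration of half-maximal effect; % of control where 0% means no effect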
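His-tagged ERG Ets domain (1 uM in the protein solution; 300mM KCl, 50mM Tris-HCl, 1mM EDTA, 1mM DTT, pH 7.5) received compound, then a probe mix of 5 nM fluorescein-DNA and 100nM Texas-615-DNA. Fluorescence polarization was read for both dyes.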
RORgamma inh: ROR gamma (mouse) transcription inhibition; Potency, µM (doses to about 53.6 µM), inactives show at the top dose activity change, negative = inhibition, hits mostly inhibitors; 310,000 tested, 5.4% active; AID 2551; Drosophila S2 Gal4-RORgamma UAS-luciferase reporter, 20 h; P51450; note: potency is the fitted concentration of half-maximal effect; % is set by controls: 0 for no effect and ±100 for the full control effect; nearly all actives have a fitted effect of over 60% in size
Target sequence (P51450 whole entry, looked up, the tested form may be a part): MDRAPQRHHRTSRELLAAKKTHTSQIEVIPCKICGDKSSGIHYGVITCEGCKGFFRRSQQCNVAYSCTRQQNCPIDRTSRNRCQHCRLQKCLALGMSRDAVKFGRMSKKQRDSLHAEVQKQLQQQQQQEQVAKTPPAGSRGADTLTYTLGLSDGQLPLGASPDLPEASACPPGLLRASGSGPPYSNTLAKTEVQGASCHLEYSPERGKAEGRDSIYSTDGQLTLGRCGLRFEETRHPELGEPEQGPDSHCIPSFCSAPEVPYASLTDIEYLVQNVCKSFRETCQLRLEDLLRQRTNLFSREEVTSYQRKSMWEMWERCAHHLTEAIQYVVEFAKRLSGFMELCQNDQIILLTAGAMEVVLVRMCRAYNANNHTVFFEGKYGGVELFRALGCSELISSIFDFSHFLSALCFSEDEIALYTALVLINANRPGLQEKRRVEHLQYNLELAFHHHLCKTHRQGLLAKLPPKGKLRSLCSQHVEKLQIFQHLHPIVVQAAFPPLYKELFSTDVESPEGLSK
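ROR gamma transcriptional activity was tracked as Gal4-UAS luciferase output in stably transfected Drosophila Schneider cells, with compound added 1 hr before 700 uM copper sulfate induction and a 20 hr ambient-temperature incubation.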
Integrin act MD: activators of alpha7 integrin expression for muscular dystrophy. alpha7betagal myoblasts, beta-gal FDG fluorescence, 48 h. Potency, µM (top dose mostly 38.3 µM), inactives show at the highest dose activation, most hits filed as activators. 350,000 tested, 0.064% active;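 note: potency is the fitted concentration of half-maximal effect; 100% = response of the positive control SU9516; nearly all actives have a fitted effect of over 60% in size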
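Alpha7betagal+/- myoblasts (passage 13) were plated 16-24 hr, then exposed to compounds (1:260 dilution of DMSO stock) for 48 hours at 37C. After MPER lysis, β-galactosidase reporter activity was read as FDG fluorescence (ex 480/em 540) after 30 minutes.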
Giardia killer: Giardia lamblia killing. Giardia lamblia trophozoite viability. activity change, % at 7.66 µM, hits read low. 340,000 tested, 0.15% active. AID 540267; in the data active = activity change below about -80%; inconclusive = between about -30% and that limit;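 note: parasites exposed to compound for two days anaerobically before the ATP read; % is set by controls: 0 for no effect and ±100 for the full control effect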
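Trophozoites 100 cells/well + cpd; 48 hrs, 37 deg C, anaerobic. ATPLite 1-Step added, 15-30 min RT, luminescence read (ATP-based viability).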
Gal4-VP16 FLuc: Gal4-VP16 reporter inhibition counter-screen | Potency, µM (series often up to 53.6 µM), inactives show at the highest dose activity, negative = inhibition, hits mostly inhibitors | Drosophila S2 Gal4-VP16 UAS-luciferase, luminescence, 20 h | 310,000 tested, 3.5% active;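 note: Gal4-VP16 expression switched on by copper sulfate through the metallothionein promoter; potency is the fitted concentration of half-maximal effect; % is set by controls: 0 for no effect and ±100 for the full control effect; nearly all actives have a fitted effect of over 50% in size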
* hit, by the source's call; ? = inconclusive; . = no result given; [ ] = another dose, or the depositor's remark. Only a selection was taken, and hits are over-represented in it overall. Unless noted, calls come from the whole dose curve; as a rule, active = well fitted curve in the direction sought with a large enough effect; inconclusive = small, poorly fitted or top-dose-only effect, or another doubt; inactive = no such curve, though single readings can be large; an effect the other way counts as inactive or inconclusive.

SMILES	ERG Ets-DNA blk	RORgamma inh	Integrin act MD	Giardia killer	Gal4-VP16 FLuc
CCn1c(=O)c(-c2nc3ccccc3[nH]2)c(O)c2ccccc21	-6.1%	0.159µM*	-20.9%	1.2	0.631µM*
CC(Cc1cccs1)NC(=O)Nc1cccc(Cl)c1 (centres undefined)	-5.7%	32.1%	-32.1%	-1.6	4.6%
Cc1ccc(CSc2ncnc3onc(C)c23)cc1	8.4%	-0.7%	-20.5%	-5.8	-5.5%
C/C(CCN1CCc2nc(-c3ccccc3)c(-c3ccccc3)cc2C1)=N\O[C@@H](C)CN1CCCCc2nc(C)c(C)cc21	.	-13.2%[10 µM]	.	.	-0.9%[10 µM]
CC(C)Nc1nc2c(S(=O)(=O)c3cccc(Cl)c3)nnn2c2ccsc12	5.2%	.	.	.	.
c1ccc(-n2nnnc2Sc2ncnc3sc4c(c23)CCCC4)cc1	2.2%	?	-36.8%	-10.6	?
COC(=O)[C@H](C)NC(=O)C/C=C\[C@@H](C)[C@H]1C=C[C@H](O)[C@@H](CO)O1	.	-15.7%[10 µM]	.	.	11.4%[10 µM]
CC[C@H](C)[C@H](NC(=O)[C@@H](NC(=O)[C@@H](NC(=O)[C@H](CCC(=O)O)NC(=O)[C@H](CCC(=O)O)NC(=O)[C@H](CCC(=O)O)NC(=O)[C@H](C)NC(=O)[C@@H](N)CC(C)C)C(C)C)C(C)C)C(=O)N[C@@H](CCCNC(=N)N)C(=O)N[C@@H](CO)C(=O)N[C@@H](C)C(=O)N[C@@H](CC(N)=O)C(=O)N[C@@H](Cc1ccccc1)C(=O)N[C@H](C(=O)N[C@@H](CC(=O)O)C(=O)N[C@@H](CC(N)=O)C(=O)O)[C@@H](C)O	.	-10.6%	.	.	0.3%
COc1ccc(NC(=O)CN(C)C(=O)CCCSc2nc3ccccc3[nH]2)cc1	-3.4%	.	-6.7%	20.4	.
CCCCNC(=O)C1(NC(=O)Nc2ccc(C)cc2)CCCCC1	2.7%	-0.7%	-13.5%	45.3	5.4%
COc1cc(/C=C2/C(=N)N3C=CSC3=NC2=O)ccc1OCCCOc1ccccc1C	.	4.47µM*	24.0%	-8.6	2.82µM*
COc1ccccc1CNC(=O)CC(C)c1ccccc1 (centres undefined)	-6.1%	15.8%	9.4%	-6.9	-5.0%
CNC(=S)N1CCN(c2nc(-c3cccc(OC)c3)cs2)CC1	8.3%	-1.5%	-4.1%	12.6	23.9%
COC(=O)c1ccc(N)c(N=CC2=C(O)CC(C)(C)CC2=O)c1	4.3%	12.6µM*	-3.1%	2.2	?
CC(=N\Nc1ccccc1)/C(=N/O)C(=O)Nc1ccccc1	1.0%	14.1%	0.0%	7.1	0.2%
O=C(CCCn1c(=S)[nH]c2ccc(Br)cc2c1=O)N1CCN(c2ccccn2)CC1	8.2%	7.08µM*	5.0%	9.3	?
CCOc1cccc(/C=N/NS(=O)(=O)c2ccc(C)c([N+](=O)[O-])c2)c1O	8.2%	?	?	2.3	3.16µM*
O=C(NC(=S)N1CCN(CCO)CC1)C12CC3CC(CC(C3)C1)C2	-11.6%	4.5%	-5.2%	-16.0	-4.3%
Cc1ccc(-c2cc(-c3ccccc3)[nH]c(=S)c2C#N)cc1	4.2%	?	0.1%	-0.7	?
Cn1c(-c2ccc(F)cc2)cnc1SCC(=O)N1CCCCC1	-4.8%	10µM*	10.0%	5.9	?
CC1CCCCN1CCNC(=O)c1ccc2c(=O)n(Cc3ccc(Cl)cc3)c(=S)[nH]c2c1 (centres undefined)	2.4%	11.2µM*	-42.2%	13.3	?
COCCN(C(=S)Nc1ccc(C)c(C)c1)C(C)c1ccco1 (centres undefined)	10.9%	4.47µM*	16.5%	14.3	?
O=C(/C=C/Nc1ccccc1F)c1ccc(Br)cc1	0.6%	10µM*	15.7%	3.9	?
COc1ccc(/C=N/NC(=S)Nc2ccccc2)cc1COc1cccc(C)c1C	10.3%	0.355µM*	22.5%	-1.0	0.708µM*
O=C(CSc1ccc2nnc(CCNS(=O)(=O)c3ccccc3)n2n1)Nc1ccccc1C(F)(F)F	0.1%	.	.	.	.
SMILES	ERG Ets-DNA blk	RORgamma inh	Integrin act MD	Giardia killer	Gal4-VP16 FLuc
O=C(CN1C(=O)C2CC=CCC2C1=O)OCC(=O)c1ccc(Cl)c([N+](=O)[O-])c1 (centres undefined)	0.1%	-38.8%	-37.7%	-5.9	35.5µM*
S=c1[nH]nc(-c2ccccn2)n1/N=C/c1ccc(Cl)cc1	-7.1%	12.6µM*	8.4%	6.9	-19.1%
CCC(=O)NC(=S)Nc1ccc(NC(=O)c2ccc(OC)cc2)cc1	-1.8%	2.3%	13.9%	12.4	-1.6%
Cc1c(Cl)cccc1NC(=S)N1CCCN(Cc2ccccc2F)C1	19.6%	12.6µM*	-43.7%	10.0	?
CCOc1ccc(-c2cc(C(=O)O)c3ccccc3n2)cc1	-3.1%	7.94µM*	7.9%	-82.6*	10µM*
Cc1ccc(C(=O)Nc2ccsc2C(=O)O)cc1	8.7%	11.2µM*	11.8%	-17.3	?
C/C(=N\NC(=S)NCc1ccccc1)c1ccc(C(C)(C)C)cc1	4.5%	1µM*	-42.1%	-15.9	1.41µM*
S=c1[nH]nc(COc2ccccc2)n1/N=C/c1ccccc1Cl	-17.7%	6.31µM*	-17.8%	-17.1	12.6µM*
CNC(=S)Nc1ccc(-c2nc3ccc(C)cc3s2)cc1	-9.6%	0.562µM*	-8.6%	-14.9	7.08µM*
OC[C@@H]1O[C@H](O)[C@H](O)[C@@H](O)[C@@H]1O	.	9.8%	.	.	6.6%
CN(C)NC(=S)Nc1cccc(Cl)c1	-5.0%	2.24µM*	14.2%	?	7.08µM*
CC1CCCN(C(=O)c2ccc(Br)c(S(=O)(=O)N3CCOCC3)c2)C1 (centres undefined)	-2.6%	.	2.2%	0.2	.
O=C(N/N=C/c1cccc2cccnc12)c1ccccc1O	0.5%	0.355µM*	-51.8%	-7.6	0.794µM*
CN(C)c1ccc(-c2cncnc2-n2ccnc2)cc1	.	-27.3%	.	.	-18.5%
O=C(OC1CCOC1=O)C1CCN(S(=O)(=O)c2ccccc2)CC1 (centres undefined)	4.8%	.	-16.4%	-3.8	.
COc1ccc2c(c1)-c1nc(/N=C/c3ccc(O)cc3)sc1CC2	-1.4%	-0.7%	4.8%	-25.5	?
CCNC(=O)NC(=O)C(C)OC(=O)C1CCN(S(=O)(=O)c2ccccc2C(=O)OC)CC1 (centres undefined)	-0.7%	-18.9%	1.8%	4.7	-11.1%
COc1ccccc1/C=C/C(=O)NC(=S)N(C)C1CCCCC1	7.3%	?	0.0%	1.3	3.16µM*
Cc1c(Cl)cccc1NC(c1ccc(F)cc1)c1nnc(-c2ccccc2)o1 (centres undefined)	6.7%	.	.	.	.
O=C(NNC(=S)Nc1ccccc1C(F)(F)F)c1ccc(Br)o1	-9.2%	?	-14.8%	17.4	-18.8%
CCCc1ccc(Oc2cn[nH]c2-c2ccc(O)c(C)c2O)cc1	.	?	-10.7%	2.1	?
COc1ccc(OC/C(O)=C(\C#N)c2nc3ccccc3[nH]2)cc1	6.0%	-35.6%	24.6%	2.1	-1.9%
Cc1ccnc(Sc2ccc([N+](=O)[O-])cc2[N+](=O)[O-])n1	-4.2%	12.6µM*	-68.7%[7.66 µM]	2.9	?
CC1=CC2=NC(=O)/C(=C/c3cccn3Cc3ccccc3)C(=N)N2O1	10.0%	12.6µM*	-21.4%	-5.0	?
Clc1ccc(Cn2cc3c(n2)-c2cc4ccccc4n2C3)cc1	.	.	.	11.1	.
CCOc1ccc(S(=O)(=O)Nc2ccc(F)cc2)c(C)c1C	-3.0%	?	-22.6%	-1.8	17.8µM*
COC(=O)c1sc(N)c(C(=O)OC)c1Cn1ncc(Cl)c(Cl)c1=O	1.3%	?	-55.5%	13.3	12.6µM*

Screening data (PubChem BioAssay)
